Measured values reported in the supplement of paper PMC8728848.
Shown is part of a subset that was picked to be rich in the strongest signals.

How the values were obtained:
Experiment in all cases: glycan array binding signal (z-score within array); higher = stronger binding
Settings in all cases: glycan notation: IUPAC condensed, linker removed
[1] = molecular target: Fuc(a1-2)Gal(b1-3)GalNAc(a1-3)[Fuc(a1-2)]Gal(b1-4)Glc
Outline: (§1)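 Glycan array data were curated from 3228 arrays in the Consortium for Functional Glycomics database and kept only where the protein sequence was available. Glycan names were converted to IUPAC-condensed notation, and columns mapping to the same glycan were averaged. The binding signal is a within-array Z-score, averaged across arrays of the same protein sequence at different concentrations or buffers and across linkers. Negative Z-scores can be read as non-binding.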

[2] = molecular target: Fuc(a1-2)Gal(b1-3)GalNAc(b1-4)[Neu5Ac(a2-3)]Gal(b1-4)Glc
Outline: as §1

[3] = molecular target: Fuc(a1-2)Gal(b1-3)GlcNAc(b1-3)[Neu5Ac(a2-6)Gal(b1-4)GlcNAc(b1-6)]Gal(b1-4)Glc
Outline: as §1

Fuc(a1-2)Gal(b1-4)GlcNAc = molecular target: Fuc(a1-2)Gal(b1-4)GlcNAc
Outline: as §1

[4] = molecular target: Fuc(a1-2)[Gal(a1-3)]Gal(b1-3)GlcNAc(b1-6)GalNAc
Outline: as §1

[5] = molecular target: Fuc(a1-2)[Gal(a1-4)]Gal(b1-4)GlcNAc
Outline: as §1

[6] = molecular target: Fuc(a1-2)[GalNAc(a1-3)]Gal(b1-3)GlcNAc(b1-6)GalNAc
Outline: as §1

[7] = molecular target: Fuc(a1-2)[GalNAc(a1-3)]Gal(b1-4)GlcNAc
Outline: as §1

[8] = molecular target: Fuc(a1-2)[GalNAc(a1-3)]Gal(b1-4)GlcNAc(b1-3)Gal(b1-4)GlcNAc
Outline: as §1

[9] = molecular target: Fuc(a1-2)[GalNAc(a1-3)]Gal(b1-4)GlcNAc(b1-6)GalNAc
Outline: as §1

Gal(a1-3)Gal(b1-3)GlcNAc = molecular target: Gal(a1-3)Gal(b1-3)GlcNAc
Outline: as §1

[10] = molecular target: Gal(a1-3)Gal(b1-3)[Fuc(a1-4)]GlcNAc(b1-2)Man(a1-3)[Gal(a1-3)Gal(b1-3)[Fuc(a1-4)]GlcNAc(b1-2)Man(a1-6)]Man(b1-4)GlcNAc(b1-4)GlcNAc
Outline: as §1

[11] = molecular target: Gal(a1-3)Gal(b1-4)[Fuc(a1-3)]GlcNAc(b1-2)Man(a1-3)[Gal(a1-3)Gal(b1-4)[Fuc(a1-3)]GlcNAc(b1-2)Man(a1-6)]Man(b1-4)GlcNAc(b1-4)GlcNAc
Outline: as §1

[12] = molecular target: Gal(a1-4)Gal(b1-4)GlcNAc(b1-2)Man(a1-3)[Gal(a1-4)Gal(b1-4)GlcNAc(b1-2)Man(a1-6)]Man(b1-4)GlcNAc(b1-4)GlcNAc
Outline: as §1

[13] = molecular target: Gal(b1-3)GlcNAc(a1-6)Gal(b1-4)GlcNAc
Outline: as §1

[14] = molecular target: Gal(b1-3)GlcNAc(b1-2)Man(a1-3)[Gal(b1-3)GlcNAc(b1-2)Man(a1-6)]Man(b1-4)GlcNAc(b1-4)[Fuc(a1-6)]GlcNAc
Outline: as §1

[15] = molecular target: Gal(b1-3)GlcNAc(b1-3)Gal(b1-4)[Fuc(a1-3)]GlcNAc
Outline: as §1

[16] = molecular target: Gal(b1-3)[Fuc(a1-4)]GlcNAc(b1-2)Man
Outline: as §1

[17] = molecular target: Gal(b1-4)GlcNAc(b1-2)Man(a1-3)Man(b1-4)GlcNAc(b1-4)GlcNAc
Outline: as §1

[18] = molecular target: Gal(b1-4)GlcNAc(b1-2)[Gal(b1-4)GlcNAc(b1-4)]Man(a1-3)[GlcNAc(b1-4)][Gal(b1-4)GlcNAc(b1-2)Man(a1-6)]Man(b1-4)GlcNAc(b1-4)GlcNAc
Outline: as §1

[19] = molecular target: Gal(b1-4)GlcNAc(b1-3)Gal(b1-3)GalNAc
Outline: as §1

[20] = molecular target: Gal(b1-4)GlcNAc(b1-3)Gal(b1-4)GlcNAc(b1-2)Man(a1-3)[Gal(b1-4)GlcNAc(b1-3)Gal(b1-4)GlcNAc(b1-2)Man(a1-6)]Man(b1-4)GlcNAc(b1-4)[Fuc(a1-6)]GlcNAc
Outline: as §1

[21] = molecular target: Gal(b1-4)GlcNAc(b1-3)Gal(b1-4)GlcNAc(b1-2)[Gal(b1-4)GlcNAc(b1-3)Gal(b1-4)GlcNAc(b1-6)]Man(a1-6)[Gal(b1-4)GlcNAc(b1-3)Gal(b1-4)GlcNAc(b1-2)Man(a1-3)]Man(b1-4)GlcNAc(b1-4)GlcNAc
Outline: as §1

[22] = molecular target: Gal(b1-4)GlcNAc(b1-3)Gal(b1-4)GlcNAc(b1-3)Gal(b1-4)GlcNAc(b1-2)[Gal(b1-4)GlcNAc(b1-3)Gal(b1-4)GlcNAc(b1-3)Gal(b1-4)GlcNAc(b1-6)]Man(a1-6)[Gal(b1-4)GlcNAc(b1-3)Gal(b1-4)GlcNAc(b1-3)Gal(b1-4)GlcNAc(b1-2)Man(a1-3)]Man(b1-4)GlcNAc(b1-4)[Fuc(a1-6)]GlcNAc
Outline: as §1

[23] = molecular target: Gal(b1-4)GlcNAc(b1-3)Gal(b1-4)GlcNAc(b1-3)Gal(b1-4)GlcNAc(b1-3)Gal(b1-4)GlcNAc(b1-2)[Gal(b1-4)GlcNAc(b1-3)Gal(b1-4)GlcNAc(b1-3)Gal(b1-4)GlcNAc(b1-3)Gal(b1-4)GlcNAc(b1-6)]Man(a1-6)[Gal(b1-4)GlcNAc(b1-3)Gal(b1-4)GlcNAc(b1-3)Gal(b1-4)GlcNAc(b1-3)Gal(b1-4)GlcNAc(b1-2)Man(a1-3)]Man(b1-4)GlcNAc(b1-4)[Fuc(a1-6)]GlcNAc
Outline: as §1

[24] = molecular target: Gal(b1-4)GlcNAc(b1-3)Gal(b1-4)GlcNAc(b1-3)Gal(b1-4)GlcNAc(b1-3)Gal(b1-4)GlcNAc(b1-3)Gal(b1-4)GlcNAc(b1-2)Man(a1-3)[Gal(b1-4)GlcNAc(b1-3)Gal(b1-4)GlcNAc(b1-3)Gal(b1-4)GlcNAc(b1-3)Gal(b1-4)GlcNAc(b1-3)Gal(b1-4)GlcNAc(b1-2)Man(a1-6)]Man(b1-4)GlcNAc(b1-4)GlcNAc
Outline: as §1

[25] = molecular target: Gal(b1-4)GlcNAc(b1-3)Gal(b1-4)GlcNAc(b1-3)GalNAc
Outline: as §1

B1: Arath Fbox (Arabidopsis thaliana), NP_178341.1 (protein)
chain: EFTWGRKRRVKSESSPFDSFPEDCISYIISFTNPRDACVAATVSKTFESTVKSDIIWEKFLPADYESLIPPSRVFSSKKELYFSLCNDPVLFDDDKKSVWLEKASGKRCLMLSAMNLSIIWGDNPQYWQWIPIPESRFEKVAKLRDVCWFEIRGRTNTRVLSPRTRYSAYIVFKGVDKCYGFQNVAIEAAVGVVGQEPSRRLICFSEAIRRGRRNVVKPKQREDGWMEIELGEFFNDGGIMDNDEIEMSALETKQLNRKCGLIIQGIEIRPAKILAAAAASFLEQKLISEEDLNSAVDHHHHHH
- glycan array binding signal (z-score) [1]: -0.513
- glycan array binding signal (z-score) [2]: -0.123
- glycan array binding signal (z-score) [3]: -0.599
- glycan array binding signal (z-score) (Fuc(a1-2)Gal(b1-4)GlcNAc): 0.005
- glycan array binding signal (z-score) [4]: 0.025
- glycan array binding signal (z-score) [5]: 0.262
- glycan array binding signal (z-score) [6]: -0.626
- glycan array binding signal (z-score) [7]: -0.433
- glycan array binding signal (z-score) [8]: -0.64
- glycan array binding signal (z-score) [9]: -0.711
- glycan array binding signal (z-score) (Gal(a1-3)Gal(b1-3)GlcNAc): 12
- glycan array binding signal (z-score) [10]: 3.32
- glycan array binding signal (z-score) [11]: 0.161
- glycan array binding signal (z-score) [12]: 0.198
- glycan array binding signal (z-score) [13]: 0.001
- glycan array binding signal (z-score) [14]: 3.36
- glycan array binding signal (z-score) [15]: -0.717
- glycan array binding signal (z-score) [16]: 2.33
- glycan array binding signal (z-score) [17]: -0.673
- glycan array binding signal (z-score) [18]: -0.348
- glycan array binding signal (z-score) [19]: -0.431
- glycan array binding signal (z-score) [20]: 3.33
- glycan array binding signal (z-score) [21]: 2.73
- glycan array binding signal (z-score) [22]: 2.13
- glycan array binding signal (z-score) [23]: 2.36
- glycan array binding signal (z-score) [24]: 2.6
- glycan array binding signal (z-score) [25]: 0.46
